Measurements published in PubChem BioAssay AID1209 (Sanford-Burnham Center for Chemical Genomics, 2008).
The campaign covered roughly 190,000 compounds. About 810 (0.43%) were called active. The entries come from a sample that favours actives as a whole. A number with no mark means an inactive call. Rule as the data show it: active = inhibition above about 50%; inactive = the rest.

Target: Mannose-6-phosphate isomerase (Homo sapiens) (UniProt P34949)
Experiment: MPI enzyme activity inhibition – biochemical, fluorescence intensity, coupled assay, primary screen (AID 1209);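 also: plate controls were DMSO vehicle for no effect and wells lacking substrate for full effect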
Settings: purified PMI enzyme, at 20 µM, hits give high values

Chain of Mannose-6-phosphate isomerase (Homo sapiens) (P34949 whole entry, looked up): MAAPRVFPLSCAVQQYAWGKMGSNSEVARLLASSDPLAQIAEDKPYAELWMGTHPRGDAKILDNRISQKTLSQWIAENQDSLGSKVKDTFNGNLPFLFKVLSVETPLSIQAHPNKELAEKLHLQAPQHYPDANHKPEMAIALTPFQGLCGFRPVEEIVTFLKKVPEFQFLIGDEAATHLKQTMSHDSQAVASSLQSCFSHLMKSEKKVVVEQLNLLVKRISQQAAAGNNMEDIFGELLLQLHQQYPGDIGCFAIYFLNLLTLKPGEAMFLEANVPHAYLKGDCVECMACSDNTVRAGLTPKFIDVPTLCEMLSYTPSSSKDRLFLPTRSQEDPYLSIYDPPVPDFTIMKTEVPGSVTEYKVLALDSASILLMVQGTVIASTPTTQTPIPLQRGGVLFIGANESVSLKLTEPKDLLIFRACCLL

| SMILES | inhibition |
| --- | --- |
| CN1CCN(/N=C/c2nc(-c3cccc([N+](=O)[O-])c3)n3ccccc23)CC1 | 8.1% |
| O=C(CC(SCCO)c1ccc2c(c1)OCO2)c1ccco1 (centres undefined) | 10.7% |
| O=C(CSc1nc2c(sc3ccccc32)c(=O)n1CCO)NCC1CCCO1 (centres undefined) | 54% (active) |
| Cc1ccc(S(=O)(=O)/N=C(/c2ccc(F)cc2)N2CCCC2)cc1 | 7.2% |
| O=C(COc1ccccc1[N+](=O)[O-])N/N=C/c1ccc(O)c([N+](=O)[O-])c1 | -10.2% |
| O=c1[nH]c2cc3c(cc2cc1C(c1nnnn1C1CCCC1)N1CCCc2ccccc21)OCCO3 (centres undefined) | 12.8% |
| O=C(CSc1nnnn1-c1cccc2ccccc12)NC(C(=O)O)(c1ccccc1)c1ccccc1 | -9.3% |
| Cc1ccc2oc(-c3ccccc3C(=O)O)cc(=O)c2c1 | -3.3% |
| COc1ccc(C=Nc2ccc3[nH]ncc3c2)c(O)c1 | 47.9% |
| COc1ccc(CCN2CC(C#N)=C3c4cc(OC)c(OC)cc4CCN3C2)cc1OC | 18.8% |
| COCCNC(=O)c1ccc(CN2CCOCC2)cc1 | -8.4% |
| CN(Cc1cccnc1)Cc1cn(C)nc1-c1ccc(Oc2ccccc2)cc1 | 50.7% (active) |
| O=C(CC1C(=O)NC2CCCCC2N1C(=O)c1ccc(F)cc1)Nc1ccccc1 (centres undefined) | 0.9% |
| COc1cccc(CNc2ccc(N3CCCCC3)cc2)c1OC | 65.1% (active) |
| C=CCn1c(NC(=O)c2ccc(Br)o2)c(C(=O)OCC)sc1=S | 50.7% (active) |
| CCn1nnnc1SCC(=O)Nc1cc(OC)cc(OC)c1 | 2.1% |
| O=C(CCN1CCN(c2ccccc2)CC1)N/N=C/c1ccccc1O | -8.5% |
| Nc1ccc(N2CCCCC2)cc1N1CCCCC1 | 61.7% (active) |
| NC1=NC(=Nc2ccc(Cl)cc2)c2ccccc21 | -3.6% |
| O=C(Cc1c[nH]c2ccccc12)NC1(C(=O)NC2CCCCC2)CCCCC1 | -4% |

| SMILES | inhibition |
| --- | --- |
| Cc1nn(C)c(C(=O)N/N=C/c2ccc(C(F)(F)F)cc2)c1[N+](=O)[O-] | 1.6% |
| CCOC(=O)c1c(CN2CCC(C)CC2)oc2ccc(OC)cc12 | -3.3% |
| CN1CCc2nc(SCC(=O)Nc3cccc(F)c3)c(C#N)c(-c3cccs3)c2C1 | 35% |
| S=C(c1ccc(-c2ccccc2Cl)o1)N1CCCCC1 | 10.9% |
| O=C(C1CC1)N1N=C(C2CCCCC2)CC1(O)C(F)(F)F (centres undefined) | 6.9% |
| O=C(O)c1cccc(N2C(=O)/C(=C/c3ccc(SCc4ccc(Cl)cc4)o3)SC2=S)c1 | 73.3% (active) |
| CC(=O)Nc1ccc(C2=NN(Cc3nnc(-c4ccccc4)o3)C(=O)SC2)cc1 | 2.2% |
| Cc1cc(=O)c2c(O)c(O)ccc2o1 | 77.7% (active) |
| Cc1ccccc1NC(=O)C(NS(=O)(=O)c1ccc2c(c1)c(=O)n(C)c(=O)n2C)c1ccccc1 (centres undefined) | -1.4% |
| CN(C)c1cccc(C(=O)NCC2CCCO2)c1 (centres undefined) | 9.2% |
| Cc1cc2n(n1)SC(Nc1cccc3ccccc13)N2 (centres undefined) | 56.1% (active) |
| C=CCn1c(SC/C=C/c2ccccc2)nnc1-c1sc(N)nc1C | 13.7% |
| Cc1nn(C(C)CC(=O)O)c(C)c1Br (centres undefined) | -0.1% |
| COCCn1c(C(=O)N2CCCC2)cc2c1C[C@H]1CN(C(=O)c3ccccc3)[C@@](Cc3ccc(F)cc3)(C(=O)OC)[C@@H]21 | 13.8% |
| CC1(C)Oc2cc(N)c([N+](=O)[O-])cc2O1 | 17.5% |
| COc1ccc(N=c2oc3cc(O)ccc3cc2C(=O)Nc2ccccn2)cc1OC | 14.8% |
| CN=c1scc(-c2ccccc2F)n1/N=C/c1ccc[nH]1 | -16.2% |
| O=C(CN1CCN(c2ccc(F)cc2)CC1)Nc1ccc(-n2cnnn2)cc1 | 3.3% |
| CCn1cc(C2=NCCO2)c2ccccc21 | 0.2% |
| CCCCNC(=S)Nc1cccc2cnccc12 | 5.6% |

| SMILES | inhibition |
| --- | --- |
| COC(=O)c1ccc(C2C(Oc3ccc(OC)cc3)C(=O)N2CCc2ccc(F)cc2)cc1 (centres undefined) | -0.6% |
| COc1ccc2nc(NNC(=O)C3COc4ccccc4O3)sc2c1 (centres undefined) | -43.9% |
| COc1ccccc1NS(=O)(=O)c1cc(NC(=O)Nc2ccc(Cl)cc2Cl)ccc1N1CCCCC1 | 2% |
| COC(=O)C1=C(C)N(Cc2ccco2)C(=O)/C1=C\c1ccc([N+](=O)[O-])cc1 | -16.2% |
| CCOc1ccccc1N1CSC2=C(C#N)C(c3c(OC)ccc4ccccc34)CC(=O)N2C1 (centres undefined) | 64.9% (active) |
| CCOC(=O)C1=C(C)NC(SC(C)=O)=NC1c1ccc(OC(C)=O)c(OC)c1 (centres undefined) | 17.5% |
| O=C(/C=C/NNC(=O)c1ccc(Cl)cc1)c1ccccc1 | -4.1% |
| COc1cc(C(=O)O/N=C2/C=CC(=O)C(C)=C2C)cc(OC)c1OC | 35.6% |
| Cc1cccnc1NCc1ccc(O)c2ncccc12 | 48.4% |
| CCN(C(=O)c1cn(CC)c(=O)c2cc(OC)c(OC)cc12)c1ccccc1C | 5.3% |
| CCN(CC)CCNC(=S)Nc1ccc(F)cc1 | -2.1% |
| CC(C)(C)CC(C)(C)NC(=S)Nc1ccc2nc(-c3ccccn3)c(-c3ccccn3)nc2c1 | -21.7% |
| Cc1c(N=Nc2ccc(O)cc2)c(=O)n(-c2ccccc2)n1C | 15.5% |
| COCCN(CCOC)c1nc(N)c2c(N)nc3c(c2c1C#N)CC(=O)N3Cc1ccc(Cl)cc1 | 20.6% |
| CCOC(=O)Cc1csc(NC(=O)CSc2nnc(-c3ccc(F)cc3)o2)n1 | -5.5% |
| Cc1cc(-c2nsc(=O)o2)c(S(C)(=O)=O)s1 | 53.2% (active) |
| CCCOc1ccc(C(=O)CCN2CCN(C(=O)OCC)CC2)cc1 | -7.1% |
| Cc1noc(C)c1C(=O)OCC(=O)NC1CC1 | 1.3% |
| N#Cc1c(NC(=O)Cn2nc(C(F)(F)F)c3c2CCCC3)sc2c1CCC2 | 56.8% (active) |
